Consider 40 molecules from PubChem BioAssay (Tox21).

“And” between values parts separate entries of the source, which are not always exact repeats. Identical values can stand only once. Results filed as inconclusive are left out. Unmarked numbers belong to inactive results. The source made the active and inactive calls. The call rests on the fitted dose curve; in most records, active means well fitted inhibition curve with a large enough effect in the signal ratio in the repeat runs (not every such curve was filed as active); inconclusive means weak or mixed curves, or effect the other way; inactive means no such curve, though single readings can be large or run the other way; the % refers to the signal ratio. Starred links: 1 amine or outer side, 2 acyl side, 3 side chain; linkers in the order of their positions; H or OH if unused. Positions of bridges follow the written chain, without caps; N, C: chain ends. Non-standard residues stand in square brackets, D forms with d. Residues, ends and D or L forms follow the SMILES beside them. Chains are numbered I, II in the order given. Actinocin(9to1) = Cc1c2oc3c(C)ccc(C(=O)[*:1])c3nc-2c(C(=O)[*:2])c(N)c1=O; NMeV = CN[C@H](C(=O)O)C(C)C; Sar = CNCC(=O)O
On the % scale 0 is the no-effect control and ±100 the full control effect; potency means the concentration at half of the fitted maximal effect.

Sequence of Estrogen receptor beta (Homo sapiens) (Q92731 whole entry, looked up): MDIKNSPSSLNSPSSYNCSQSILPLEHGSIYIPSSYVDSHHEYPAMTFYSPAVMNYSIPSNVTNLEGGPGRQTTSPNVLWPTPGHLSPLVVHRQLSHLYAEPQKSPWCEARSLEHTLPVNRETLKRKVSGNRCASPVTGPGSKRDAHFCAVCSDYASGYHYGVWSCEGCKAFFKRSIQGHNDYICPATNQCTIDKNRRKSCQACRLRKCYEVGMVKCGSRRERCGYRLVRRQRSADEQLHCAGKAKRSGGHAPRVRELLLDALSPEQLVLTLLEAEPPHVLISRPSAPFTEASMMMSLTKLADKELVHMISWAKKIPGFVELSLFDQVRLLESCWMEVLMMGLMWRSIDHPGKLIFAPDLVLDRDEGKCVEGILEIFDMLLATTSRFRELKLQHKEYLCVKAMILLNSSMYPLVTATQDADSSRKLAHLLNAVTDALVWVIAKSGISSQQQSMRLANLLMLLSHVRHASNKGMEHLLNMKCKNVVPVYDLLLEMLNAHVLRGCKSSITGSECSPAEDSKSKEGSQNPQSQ

This assay has as its target Estrogen receptor beta (Homo sapiens) (UniProt Q92731). As to the kind of experiment: qHTS assay to identify small molecule antagonists of the estrogen receptor beta (ER-beta) signaling pathway (AID 1259378). As to conditions: ER-beta-UAS-bla HEK293T, beta-lactamase FRET ratio, 16 h; series mostly up to 92.4 µM; activity, negative = inhibition: at the top concentration. The source says:
National Center for Advancing Translational Sciences [NCATS]
NIH Chemical Genomics Center [NCGC]
U.S. Environmental Protection Agency [EPA]
National Institutes of Environmental Health Sciences [NIEHS]
National Toxicology Program [NTP]
U.S. Food and Drug Administration [FDA]
Estrogen receptor (ER), a nuclear hormone receptor, plays an important role in development, metabolic homeostasis and reproduction. Two subtypes of ER, ER-alpha and ER-beta, have similar expression patterns with some uniqueness in both types. Endocrine disrupting chemicals (EDCs) and their interactions with steroid hormone receptors like ER causes disruption of normal endocrine function. To identify the compounds that inhibit ER signaling, an ER-beta-UAS-bla GripTite cell line (Life Technologies, Madison, WI, USA) containing a beta-lactamase reporter gene under the control of an UAS response element was used to screen Tox21 10K compound library.
Tox21 Assay Protocol Summary:
ER-beta-UAS-bla HEK293T cells were dispensed at 2,000 cells/4 uL of assay medium containing 2% charcoal stripped FBS per well into black wall/clear-bottom 1536-well plates using a Multidrop Combi (ThermoFisher Scientific, Waltham, MA) dispenser. After the assay plates were incubated at a 37C and 5% CO2 for 6 hr, 23 nL of compounds dissolved in DMSO, positive controls or DMSO only was transferred to the assay plate by a Pintool station (Kalypsys, San Diego, CA), followed by addition of 1 uL (1nM as final concentration) of 17-beta-estradiol (E2) in assay medium using a BioRAPTR FRD (Flying Reagent Dispenser, Aurora Discovery, San Diego, CA). The plates were incubated at 37C and 5% CO2 for 16 hr. Then 1 uL of LiveBLAzerTM B/G FRET substrate was added using a Flying Reagent Dispenser, the plates were incubated at room temperature for 2 hours, and fluorescence intensity was measured by an Envision plate reader (PerkinElmer, Shelton, CT).
A general note: In qHTS, concentration-response curves come from the screen itself.
For the molecule `CN1C(=O)c2ccc([N+](=O)[O-])cc2C1=O`, the “activity, negative = inhibition” value was 2.15%.

As for `C=CC(=O)OCCCCCCOC(=O)C=C`, the Potency was 54.5 µM (active).

Regarding `O=C(O[C@@H]1Cc2c(O)cc(O)cc2O[C@@H]1c1cc(O)c(O)c(O)c1)c1cc(O)c(O)c(O)c1`, the “activity, negative = inhibition” value is -12.4%.

Regarding `C=C(C)C1CC=C(C)C(OC(C)=O)C1` (stereo not given), the Potency result is “inactive”.

For the molecule `COC(c1ccccc1)(c1ccccc1)[C@H](Oc1nc(C)cc(C)n1)C(=O)O`, the “activity, negative = inhibition” value is 4.95% [at 42.5 µM].

Take `C/C=C/c1ccc(OCC)c(O)c1`: the “activity, negative = inhibition” value is 4.78%.

Consider `CC(=O)Nc1ccc(C(=O)CCl)cc1`, for which the Potency result is “inactive”.

Take `CCC(=O)/C=C/C1C(C)=CCCC1(C)C` (stereo not given): the Potency entry is “inactive”.

`CCCCCCCCCCCCc1ccccc1O`: the Potency is 1.35 µM (active).

As for `CC(=O)N[C@@H](CS)C(=O)O`, the “activity, negative = inhibition” value is -9.22% [at 42.5 µM].

Take `CC(C)CCOCc1ccccc1`: the “activity, negative = inhibition” value is 3.65%.

In the case of `Nc1ccc(O)cc1`, the “activity, negative = inhibition” value is 2.51% [at 42.5 µM].

For the molecule `CCC(CO)(CO)COCC(CC)(CO)CO`, the “activity, negative = inhibition” value was 1.77%.

Regarding `COc1nc(C)nc(Cl)c1NC1=NCCN1`, the “activity, negative = inhibition” value was 17.1% [at 42.5 µM].

Take `O=C(Cl)c1cccc(C(=O)Cl)c1`: the Potency entry was “inactive”.

Take `Cc1c2oc3c(C)ccc(C(=O)N[C@@H]4C(=O)N[C@H](C(C)C)C(=O)N5CCC[C@H]5C(=O)N(C)CC(=O)N(C)[C@@H](C(C)C)C(=O)O[C@@H]4C)c3nc-2c(C(=O)N[C@@H]2C(=O)N[C@H](C(C)C)C(=O)N3CCC[C@H]3C(=O)N(C)CC(=O)N(C)[C@@H](C(C)C)C(=O)O[C@@H]2C)c(N)c1=O` (I: T[dV]P[Sar][NMeV] / II: T[dV]P[Sar][NMeV]; ester I:1-I:C, II:1-II:C; linker I:N-II:N via Actinocin(9to1)): the Potency was 0.0266 µM (active).

Consider `Clc1ccc2c(c1)C(N1CCNCC1)=Nc1ccccc1O2`, for which the Potency result was “inactive”.

On to `C=C(C)C(=O)O`, for which the Potency entry was “inactive”.

As to `Oc1ccc(Cl)cc1Cc1cc(Cl)ccc1O`, the Potency was 17.5 µM (active) and 19.3 µM (active) and 23.7 µM (active).

In the case of `Nc1nc(=S)c2[nH]cnc2[nH]1`, the “activity, negative = inhibition” value was -26.6%.

With `CCN(CC)C(=O)Nc1ccc(OCC(O)CNC(C)(C)C)c(C(C)=O)c1` (stereo not given), the “activity, negative = inhibition” value is -7.26% [at 42.5 µM].

In the case of `CO[Si](OC)(OC)c1ccccc1`, the “activity, negative = inhibition” value is 1.54%.

As to `O=C(O)CCc1ccccc1`, the “activity, negative = inhibition” value is -7.56%.

As for `O=C1Nc2ccccc2C1(c1ccc(O)cc1)c1ccc(O)cc1`, the Potency was 27.3 µM (active) and 18.8 µM (active).

As for `CCCCCC(=O)O[C@]1(C(C)=O)CC[C@H]2[C@@H]3CCC4=CC(=O)CC[C@]4(C)[C@H]3CC[C@@]21C`, the Potency was 6.68 µM (active).

On to `CCN(CC)CCOc1ccc(/C(=C(\Cl)c2ccccc2)c2ccccc2)cc1`, for which the Potency was 0.266 µM (active).

Regarding `Oc1c(Cl)cc(Cl)cc1Sc1cc(Cl)cc(Cl)c1O`, the Potency was 27.8 µM (active) and 7.7 µM (active).

In the case of `N[C@@H]1CONC1=O`, the “activity, negative = inhibition” value is -0.574% [at 42.5 µM].

With `Cc1scc2c1N(C(=O)CN1CCN(C)CC1)c1ccccc1NC2=O`, the “activity, negative = inhibition” value is -3.79% [at 42.5 µM].

`Cc1ccc(S(=O)(=O)Oc2ccc(N=Nc3ccc(-c4ccc(N=Nc5c(O)ccc6cc(S(=O)(=O)O)cc(S(=O)(=O)O)c56)c(C)c4)cc3C)cc2)cc1`: the “activity, negative = inhibition” value is -17.4%.

For `CC(C)(O)CCC(C)(C)O`, the “activity, negative = inhibition” value is 4.57%.

Take `O=C(OCc1ccccc1)c1ccc(O)cc1`: the Potency was 19.3 µM (active).

Consider `O=C1NCC2(CCN(CCc3ccccc3)CC2)O1`, for which the “activity, negative = inhibition” value is -0.131% [at 42.5 µM].

Turning to `CC(=O)OCCOCCOCCOC(C)=O`, the Potency result is “inactive”.

`O=Cc1ccc(Cl)cc1`: the “activity, negative = inhibition” value was 10.4%.

Turning to `CCCCOCCOC(=O)c1ccccc1C(=O)OCCOCCCC`, the Potency result is “inactive”.

Regarding `O=C(O)Cn1cnnn1`, the “activity, negative = inhibition” value is 3.55% [at 42.5 µM].

In the case of `COC(=O)/C=C/c1ccccc1`, the “activity, negative = inhibition” value was -2.7%.

For the molecule `CC1COC(=O)O1` (stereo not given), the Potency entry was “inactive”.

With `O=C(O)c1cc(Cl)cc(Cl)c1`, the “activity, negative = inhibition” value is 0.375%.
